Measured values from PubChem BioAssay (EPA / NIEHS).
Inconclusive results are not listed. Activity calls are given as the source filed them. Rule for the calls, unless noted: active = hit-call score of the fitted dose curve at least 0.9, where 1 is the maximum; inactive = score below 0.9.

How the values were obtained:
[1] = CCTE_Shafer_MEA_dev_firing_rate_mean: CCTE's Neural Network Formation Assay for Mean Firing Rate, Shafer Lab (AID 2284031)
Summary of the method: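 Rat primary cortical neurons were seeded on multielectrode arrays and treated from plating through day 12, with redosing at each feed. Spontaneous spiking was recorded four times; mean firing rate AUC was fitted downward against DMSO.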

[2] = CCTE_Shafer_MEA_dev_per_burst_spike_percent: CCTE's Neural Network Formation Assay for Percent of Spikes in a Burst, Shafer Lab (AID 2284032)
Summary of the method: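 Rat primary cortical neurons on 16-electrode MEA wells, dosed from plating day 0 for 12 days with renewal on DIV 5 and 9; spikes-in-bursts percentage averaged over bursting electrodes, collapsed as AUC across days 5, 7, 9, 12; loss direction versus DMSO.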

[3] = CCTE_Shafer_MEA_dev_active_electrodes_number: CCTE's Neural Network Formation Assay for Number of Active Electrodes, Shafer Lab (AID 2284040; active = hit-call score of the fitted dose curve at least 0.9, where 1 is the maximum)
Summary of the method: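 Primary rat cortical neurons on 16-electrode MEA wells, exposed from day 0 through day 12 with compound renewed at DIV 5 and 9 feeds. Active electrodes (mean firing ≥5 spikes/min) counted at DIV 5, 7, 9, 12; trapezoidal AUC across days, loss-of-signal versus DMSO.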

[4] = CCTE_Shafer_MEA_dev_burst_rate: CCTE's Neural Network Formation Assay for Burst Rate, Shafer Lab (AID 2284042)
Summary of the method: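 Rat primary cortical cultures on PEI/laminin MEA; compound from plating, re-dosed at DIV 5, 9 media change. Single-electrode bursts/recording length, well mean of active electrodes; AUC over DIV 5–12 recordings; loss-of-signal vs DMSO.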

[5] = CCTE_Shafer_MEA_dev_bursting_electrodes_number: CCTE's Neural Network Formation Assay for Number of Bursting Electrodes, Shafer Lab (AID 2284043; active = hit-call score of the fitted dose curve at least 0.9, where 1 is the maximum)
Summary of the method: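 Primary rat cortical neurons plated on 16-electrode MEA wells, exposed from day 0 with compound renewed at DIV 5 and 9. Electrodes bursting ≥1 burst per 2 min counted on days 5, 7, 9 and 12; trapezoidal AUC across days, fitted for loss versus DMSO.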

[6] = CCTE_Shafer_MEA_dev_per_burst_interspike_interval: CCTE's Neural Network Formation Assay for Burst Interspike Interval, Shafer Lab (AID 2284044);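 note: mean spike spacing inside bursts as AUC over recordings on days 5 7 9 12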
Summary of the method: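 Spontaneous activity of maturing rat cortical networks is recorded on DIV 5, 7, 9 and 12 under chronic compound exposure beginning at plating. Endpoint: burst interspike interval well-mean, collapsed into trapezoidal AUC and fitted in the negative direction relative to DMSO.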

[7] = CCTE_Shafer_MEA_dev_burst_duration_mean: CCTE's Neural Network Formation Assay for Mean Burst Duration, Shafer Lab (AID 2284045)
Summary of the method: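 Primary rat cortical neurons on 48-well 16-electrode MEA plates, exposed from day 0 with renewal at DIV 5 and 9; spontaneous activity recorded on days 5, 7, 9, 12. Well-mean burst duration across bursting electrodes, collapsed as trapezoidal AUC; DMSO baseline.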

[8] = CCTE_Shafer_MEA_dev_interburst_interval_mean: CCTE's Neural Network Formation Assay for Mean Interburst Interval, Shafer Lab (AID 2284046);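 note: well-mean interburst interval of bursting electrodes as AUC over four recording days; curve fitted for decrease in interburst interval relative to DMSO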
Summary of the method: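 Rat cortical neurons, 1.5 x 10^5 cells/well, 48-well MEA; compound from day 0 through DIV 12, media and treatment renewed DIV 5/9. Recordings DIV 5, 7, 9, 12; well-mean interburst interval → trapezoidal AUC, loss direction vs DMSO.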

[9] = CCTE_Shafer_MEA_dev_inter_network_spike_interval_mean: CCTE's Neural Network Formation Assay for Mean Inter-network Spike Interval, Shafer Lab (AID 2284047)
Summary of the method: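 Primary rat cortical neurons on PEI-coated 48-well MEAs (16 electrodes/well) were exposed from plating day 0 to DIV 12, with dosing renewed at DIV 5 and 9. Recordings at DIV 5, 7, 9, 12 were collapsed by trapezoidal AUC, loss-of-signal fit vs DMSO.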

[10] = CCTE_Shafer_MEA_dev_network_spike_number: CCTE's Neural Network Formation Assay for Number of Network Spikes, Shafer Lab (AID 2284048)
Summary of the method: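 Primary rat cortical neurons on PEI/laminin 48-well MEA plates, dosed from plating day 0 for 12 days, renewed at DIV 5 and 9. Network spike counts recorded DIV 5, 7, 9, 12, collapsed as trapezoidal AUC; DMSO baseline.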

[11] = CCTE_Shafer_MEA_dev_network_spike_peak: CCTE's Neural Network Formation Assay for Mean Number of Electrodes in Network Spike, Shafer Lab (AID 2284049)
Summary of the method: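 Network-spike peak electrode count from recordings on days 5, 7, 9 and 12 was combined as trapezoidal area under the curve. Rat cortical cultures were treated continuously from plating, with compound renewed at each feed (DIV 5, 9); fits versus DMSO.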

[12] = CCTE_Shafer_MEA_dev_spike_duration_mean: CCTE's Neural Network Formation Assay for Mean Spike Duration, Shafer Lab (AID 2284051);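 note: mean network spike duration pooled as area under curve over DIV 5 to 12 recordings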
Summary of the method: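 Rat cortical primary cultures, 48-well MEA (16 electrodes/well); compound from plating, renewed DIV 5, 9. Network spike duration (AxIS adaptive detector) recorded DIV 5/7/9/12, combined as trapezoidal AUC; loss direction vs DMSO.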

[13] = CCTE_Shafer_MEA_dev_network_spike_duration_std: CCTE's Neural Network Formation Assay for Standard Deviation of Network Spike Duration, Shafer Lab (AID 2284052);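 note: area under curve of spike duration SD across recording days 5 to 12; hits are decreases in network spike duration SD versus DMSO vehicle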
Summary of the method: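 Rat cortical cultures, 1.5 x 10^5 cells/well, exposed continuously from plating to DIV 12 with media/compound renewal at DIV 5, 9. Spontaneous activity recorded DIV 5/7/9/12, AxIS adaptive spike detector; AUC across days; negative direction vs DMSO.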

[14] = CCTE_Shafer_MEA_dev_per_network_spike_spike_number_mean: CCTE's Neural Network Formation Assay for Mean Number of Spikes in a Network Spike, Shafer Lab (AID 2284053)
Summary of the method: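 Rat cortical primary cultures on 48-well MEA; compound from day 0, re-dosed with full media change DIV 5, 9. Recorded DIV 5, 7, 9, 12; spikes in 0.05 s window at network-spike peak ÷ total network spikes; AUC; loss vs DMSO.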

[15] = CCTE_Shafer_MEA_dev_per_network_spike_spike_percent: CCTE's Neural Network Formation Assay for Percent of Spikes in a Network Spike, Shafer Lab (AID 2284054)
Summary of the method: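 Rat primary cortical neurons were grown on 48-well MEA plates (16 electrodes/well), exposed from plating day 0 through day 12, with treatment renewed on DIV 5 and 9. Percent of spikes within 0.05 s network-spike peaks was measured, summarised as AUC across days 5, 7, 9, 12.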

[16] = CCTE_Shafer_MEA_dev_correlation_coefficient_mean: CCTE's Neural Network Formation Assay for Mean Correlation Coefficient, Shafer Lab (AID 2284093)
Summary of the method: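 Rat cortical cultures, 1.5 x 10^5 cells/well, dosed from day 0 for 12 days. Spontaneous spikes recorded DIV 5/7/9/12; electrode-pair correlation coefficients averaged, AUC taken. Fit in loss direction vs DMSO.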

[17] = UKN2_HCS_IMR90_neural_migration: University of Konstanz (UKN) Leist Lab Neural Crest Cell Migration Assay in human induced IMR90 Pluripotent Stem Cells (UKN2) (AID 2284204); details: actives raise or lower the signal
Summary of the method: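 iPSC-derived IMR90 neural crest cells seeded around stoppers on PLO/laminin/fibronectin; migration started in N2-S medium with EGF/FGF, compounds added after 24 h for 24 h. Migration into cell-free area imaged after calcein-AM/Hoechst staining; bidirectional fit versus DMSO.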

[18] = IUF_NPC1b_proliferation_BrdU_72hr: Leibniz Research Institute for Environmental Medicine (IUF) 72-hour Neural Progenitor Cell Bromodeoxyuridine (BrdU) Proliferation Assay (NPC1b) (AID 2284207)
Summary of the method: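 BrdU luminescence ELISA quantified DNA synthesis over the last 16 h of a 72 h exposure, fitted against DMSO. Primary hNPC spheres from gestational week 16-19 cortex grown with EGF/FGF at 37C, pH 7.2-7.6.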

[19] = IUF_NPC1a_proliferation_area_72hr: Leibniz Research Institute for Environmental Medicine (IUF) 72-hour Neural Progenitor Cell Proliferation Area Assay (NPC1a) (AID 2284208)
Summary of the method: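 Measured in 3D suspension: each well held one primary hNPC sphere grown with EGF and FGF at pH 7.2-7.6. Compound stayed on for 72 h, then area was imaged; spheres lacking growth factors defined reduced proliferation.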

[20] = IUF_NPC1_viability_72hr: Viability Assessment at 72 hours in the Leibniz Research Institute for Environmental Medicine (IUF) Neural Progenitor Cell Proliferation Assay (NPC1) (AID 2284209)
Summary of the method: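 hNPC spheres, 1/well, EGF+FGF medium, 37C/5% CO2; dosed day 0, 72 h, no re-dosing. Resazurin reduction (alamar blue) fluorescence; DMSO = negative control/baseline; growth-factor-free wells as positive control.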

[21] = CCTE_Mundy_HCI_Cortical_Synap_Neur_Matur_NeuriteSpotCountPerNeuriteLength: CCTE's Synaptogenesis and Neurite Maturation Assay in rat cortical cells for Neurite Spot Count per Neurite Length, Mundy Lab (AID 2284210)
Summary of the method: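 Rat primary cortical cultures, AraC added at DIV 5 to suppress glia; chemical exposure from DIV 7 to DIV 12. Fixed cells stained for MAP2 and synaptophysin plus Hoechst; synaptophysin puncta per neurite length quantified by high-content imaging, relative to DMSO.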

[22] = CCTE_Mundy_HCI_Cortical_Synap_Neur_Matur_BPCount: CCTE's Synaptogenesis and Neurite Maturation Assay in rat cortical cells for Branch Point Count, Mundy Lab (AID 2284211)
Summary of the method: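 Rat primary cortical cultures, AraC added DIV 5; chemicals dosed DIV 7 through DIV 12. Fixed cells stained for MAP2, synaptophysin and Hoechst; neurite branch points counted by automated high-content imaging, fitted relative to DMSO.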

[23] = CCTE_Mundy_HCI_Cortical_NOG_NeuriteCount: CCTE's Neurite Outgrowth Assay in rat cortical cells for Neurite Count, Mundy Lab (AID 2284212);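 note: cells fixed about two days after chemical exposure began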
Summary of the method: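 Neurite number per cell from high-content imaging of betaIII-tubulin immunostaining, with Hoechst nuclear counterstain.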

[24] = CCTE_Mundy_HCI_Cortical_Synap_Neur_Matur_NeuriteLength: CCTE's Synaptogenesis and Neurite Maturation Assay in rat cortical cells for Neurite Length, Mundy Lab (AID 2284214)
Summary of the method: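 Rat cortical neurons, AraC at DIV 5; compound + media change DIV 7, end DIV 12 (288.33 h). Fix, MAP2/synaptophysin/Hoechst immunostain, automated HCI of neurite length vs DMSO.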

Question: For `Cc1[nH]n(C)c(=O)c1C(=O)c1ccc(C(F)(F)F)cc1S(C)(=O)=O`, which outcome [1] is on record?
Answer: Its outcome is “inactive”.

Question: And the outcome [2]?
Answer: The outcome was “inactive”.

Question: What about the outcome [3] of the same molecule?
Answer: The outcome was “inactive”.

Question: What about the outcome [4] of the same molecule?
Answer: The outcome was “inactive”.

Question: And the outcome [5]?
Answer: The outcome was “inactive”.

Question: And the outcome [6]?
Answer: Its outcome is “inactive”.

Question: And the outcome [7]?
Answer: Its outcome is “inactive”.

Question: What about the outcome [8] of the same molecule?
Answer: The outcome was “inactive”.

Question: And the outcome [9]?
Answer: Its outcome is “inactive”.

Question: And the outcome [10]?
Answer: Its outcome is “inactive”.

Question: What about the outcome [11] of the same molecule?
Answer: Its outcome is “inactive”.

Question: And the outcome [12]?
Answer: The outcome was “inactive”.

Question: What about the outcome [13] of the same molecule?
Answer: Its outcome is “inactive”.

Question: And the outcome [14]?
Answer: Its outcome is “inactive”.

Question: What about the outcome [15] of the same molecule?
Answer: Its outcome is “inactive”.

Question: And the outcome [16]?
Answer: Its outcome is “inactive”.

Question: And the outcome [17]?
Answer: Its outcome is “inactive”.

Question: What about the AC50 [18] of the same molecule?
Answer: The AC50 was 43.4 µM (active).

Question: What about the outcome [19] of the same molecule?
Answer: Its outcome is “inactive”.

Question: And the outcome [20]?
Answer: Its outcome is “inactive”.

Question: And the outcome [21]?
Answer: Its outcome is “inactive”.

Question: What about the outcome [22] of the same molecule?
Answer: Its outcome is “inactive”.

Question: And the outcome [23]?
Answer: The outcome was “inactive”.

Question: And the outcome [24]?
Answer: The outcome was “inactive”.
